Compounds with a hit are over-represented: about 6.8% of the library has one in this group of screens.
NADH enzymes: inhibition of NAD/NADH coupling enzymes, library profiling; coupled PK/LDH NADH assays, four targets; IC50, µM (doses to about 10 µM); 65,000 compounds, 0.02% hits;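 active = single-dose screening hits from any of four coupled enzyme assays that gave an IC50 when retested across doses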;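 note: the DPM-DC format reads NADH fluorescence rather than 340 nm absorbance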
Abs 340nm: compound absorbs light at 340 nm; compound absorbance at 340 nm, fold over control; AID 708; 65,000 tested, under 10 active; fold change at 10 µM;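 active = at 10 µM dose, initial 340 nm absorbance at least 2 fold that of control wells; inactive = change under 2 fold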;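 note: initial absorbance extrapolated from kinetic A340 decline of NADH oxidation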
Fluor 339 460: intrinsic fluorescence of library compounds, ex339/em460 – biochemical, MLSMR library, data from DPM-DC assay, artefact control, profiling panel; AID 709; fluorescence fold increase at 10 µM; 65,000 compounds, 5.5% hits; compound autofluorescence, ex339/em460 nm, NADH buffer; active compounds read high; 1 = no-compound wells, NADH background;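 active = at 10 µM, mean starting fluorescence two-fold or more over control wells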;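 note: signal is the first read of a kinetic run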
DPM-DC inhibit: S. pneumoniae DPM-DC inhibition; calls only at 10 µM; purified DPM-DC, PK/LDH coupled NADH fluorescence; 65,000 compounds, 0.49% hits; AID 556;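 active = the 320 compounds with the highest percent inhibition in the single-dose primary screen, excluding strongly autofluorescent ones, cut at about 32% in these data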;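 note: kinetic rate of NADH fluorescence loss reporting ADP formed by the decarboxylase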
PMK inhibit: inhibitors of Streptococcus pneumoniae phosphomevalonate kinase | AID 539 | 65,000 compounds, 0.49% hits | inhibition, % at 10 µM | purified PMK, PK/LDH-coupled NADH absorbance 340 nm;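 active = top-ranked compounds by inhibition in the single 10 µM screen, taking a fixed number of the strongest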
Spn MK inh: blocks S. pneumoniae mevalonate kinase. inhibition, % at 10 µM. purified MK, PK/LDH-coupled NADH absorbance 340 nm. 65,000 compounds, 0.48% hits. AID 555;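 active = ranked among the strongest by inhibition in the single 10 µM screen, a fixed top-ranked set picked for dose follow-up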
Each line names hits and unclear results; the compound was inactive in the other large screens.

Cn1cccc1Cc1nnc(SCC(=O)NCc2ccc(F)cc2)n1-c1ccc(F)cc1	Spn MK inh active
Cc1cc2c(=O)n(Cc3ccco3)c(SCC(=O)N3CCCc4ccccc43)nc2s1	none
CCc1nc2c(c(=O)[nH]1)C1(CCCC1)Cc1ccccc1-2	none
CCOC(=O)c1c(C)[nH]c(C(=O)COC(=O)c2ccccc2NC(=O)c2ccco2)c1C	Fluor 339 460 3.4, DPM-DC inhibit active
CCOC(=O)CNc1c(-c2ccc(Cl)cc2)nc2cnccn12	Fluor 339 460 4.9 (not shown: DPM-DC inhibit)
CC(C)Cn1c(N)c(C(=O)NCCN2CCOCC2)c2nc3ccccc3nc21	Fluor 339 460 2.93 (not shown: DPM-DC inhibit)
O=c1oc2cc(O)ccc2c2c1CCCC2	Fluor 339 460 2.1 (not shown: DPM-DC inhibit)
Cc1oc2cc(O)cc(C)c2c(=O)c1-c1cnn(-c2ccccc2)c1	none
Cc1occc1C(=O)Nc1nn[nH]n1	none
CC(C)Oc1ccc2c3c(c(=O)oc2c1)CCC3	Fluor 339 460 2.1 (not shown: DPM-DC inhibit)
CCOC(=O)Oc1ccc2oc(=O)cc(C)c2c1	none
CCN1CCCC1CNC(=O)CSc1cc(=O)n(C)c2cc(Cl)ccc12 (centres undefined)	none
CCOC(=O)c1sc2nc(CC(=O)OC)nc(NCC(=O)OC)c2c1C	Fluor 339 460 3.7 (not shown: DPM-DC inhibit)
Cc1cc(=O)oc2cc(OCC(=O)N3CCc4ccccc4C3)ccc12	none
N=c1c(C(=O)NCc2ccccc2)cc2c(=O)n3ccccc3nc2n1CCCN1CCOCC1	Fluor 339 460 3.7 (not shown: DPM-DC inhibit)
CSc1nc(N(CCO)CCO)c2sc3nc(-c4ccco4)c4c(c3c2n1)CCC4	Fluor 339 460 2.3 (not shown: DPM-DC inhibit)
O=C(Nc1c(F)c(F)c(F)c(F)c1F)NC1CCCCC1	none
O=C(NC1CCCCC1)N(CCN1CCCC1)Cc1cc2cc3c(cc2[nH]c1=O)OCCO3	Fluor 339 460 3.59, DPM-DC inhibit active
COc1ccc(CNC(=O)c2cc3c(=O)n4ccccc4nc3n(Cc3ccco3)c2=N)cc1	none
CCOc1cc(C#N)c(NC(=O)c2cccnc2)cc1OCC	PMK inhibit 25
Cc1ccccc1Cn1ccc(NC(=O)c2cc3nc(-c4ccco4)cc(C(F)(F)F)n3n2)n1	Fluor 339 460 3.8 (not shown: DPM-DC inhibit)
O=S(=O)(Cc1ccccc1)N1CCCC1	none
Cc1nc2ccccc2cc1C(=O)NCc1ccco1	none
Cc1cc(=O)oc2cc(OCc3ccc(S(=O)(=O)N4CCOCC4)cc3)ccc12	Fluor 339 460 2.1 (not shown: DPM-DC inhibit)
CCOC(=O)c1[nH]c2cc(OC)c(OC)cc2c1NC(=O)CN1CCN(C)CC1	Fluor 339 460 3.6 (not shown: DPM-DC inhibit)
COc1ccc(S(=O)(=O)CCC(=O)O)cc1	none
COc1ccc(C2C=C(c3ccccc3)Nc3nc(CCCO)nn32)cc1 (centres undefined)	Fluor 339 460 4.87 (not shown: DPM-DC inhibit)
c1ccc2c(c1)NC1(CCCCC1)n1c-2nc2ccccc21	Fluor 339 460 3.7 (not shown: DPM-DC inhibit)
Cc1cc(NC(=O)CSc2ncnc3ccccc23)no1	none
c1ccc2c(c1)NC1(CCCC1)n1c-2nc2ccccc21	Fluor 339 460 5 (not shown: DPM-DC inhibit)
CCOC(=O)c1[nH]c2ccccc2c1NC(=O)CC(C)(C)C	none
CCOC(=O)C1CCN(c2c(N3CCN(Cc4ccccc4)CC3)c(=O)c2=O)CC1	none
COc1ccc(N2CCN(C(=O)CCNS(=O)(=O)c3ccc4c(c3)CCC(=O)N4)CC2)cc1	Fluor 339 460 2.1
N#Cc1c(-c2ccco2)cc(-c2cccnc2)nc1N	Fluor 339 460 3.66 (not shown: DPM-DC inhibit)
CCOc1ccccc1-n1c(SCC(=O)Nc2ccc(CC)cc2)nc2n[nH]c(C)c2c1=N	Fluor 339 460 4.9, PMK inhibit 25 (not shown: DPM-DC inhibit)
COc1ccc(S(=O)(=O)N(CC(=O)N2CCN(c3ccccc3OC)CC2)c2ccccc2)cc1	none
Clc1ccc(-n2nnnc2Sc2ncnc3sccc23)cc1	none
CC1=C(C(=O)OCCOc2ccccc2)C(c2ccc(C)o2)C2=C(CC(C)(C)CC2=O)N1 (centres undefined)	none
COC(=O)C1=C(C)NC2=C(C(=O)CCC2)C1c1ccsc1 (centres undefined)	none
O=C1CCCC2=C1C(c1ccncc1)c1c(nc(SCc3ccccc3)[nH]c1=O)N2 (centres undefined)	Fluor 339 460 2.2 (not shown: DPM-DC inhibit)
CCOC(=O)c1ccc2[nH]c3c(c2c1)CN(C)CC3	none
CC(C)c1ccc(NC(=O)C(c2ccc3c(c2)OCO3)N2CCC3(CC2)OCCO3)cc1 (centres undefined)	none
CCCN1C(=O)c2ccccc2NC1c1ccc(OC)cc1O (centres undefined)	Fluor 339 460 5 (not shown: DPM-DC inhibit)
